Reference: PubChem BioAssay (Tox21)
Records with an inconclusive call do not appear. The source made the active and inactive calls. Unless noted, the call rests on the fitted dose curve; in most records, active means well fitted curve in the direction sought with a large enough effect in the repeat runs; inconclusive means weak or mixed curves; inactive means no such curve, though single readings can be large; an effect the other way counts as inactive or inconclusive.

Experiments:
[1] = qHTS assay for small molecules that induce genotoxicity in human embryonic kidney cells expressing luciferase-tagged ATAD5 (AID 651632); further: nearly all actives have a fitted effect of over 15% in size
Method in brief: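 Quantitative HTS in HEK293T expressing luciferase-tagged ATAD5, whose levels rise upon DNA damage. Exposure ran 16 hr at 37C and 5% CO2, with luminescence read 30 min after Amplite addition at room temperature.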

[2] = qHTS assay for small molecule agonists of the p53 signaling pathway - cell viability (AID 651633; calls by dose curve;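 further: p53RE-bla HCT reporter cells with a stable beta-lactamase p53 reporter; nearly all actives have a fitted effect of over 30% in size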)
Method in brief: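 p53RE-bla cells were treated with compound for 16 hours at 37 C. Cytotoxicity was then measured as CellTiter-Glo luminescence after 30 min at room temperature.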

[3] = qHTS assay for small molecules that induce genotoxicity in human embryonic kidney cells expressing luciferase-tagged ATAD5 - cell viability (AID 651634; calls by dose curve; further: nearly all actives have a fitted effect of over 25% in size)
Method in brief: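 After 15.5 hr incubation with compound at 37C, 5% CO2, HEK293T ATAD5-luciferase cells received CellTiter-Fluor reagent; fluorescence intensity was quantified following 30 min at 37C.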

[4] = qHTS assay for small molecule disruptors of the mitochondrial membrane potential (AID 720635); further: potency means the concentration at half of the fitted maximal effect
Method in brief: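 HepG2 cells exposed to compound 1 hr at 37C, then Mito-MPS dye 30 min. Ratio read of aggregate (540/590 nm) versus monomer (490/535 nm) fluorescence.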

[5] = qHTS assay to test for compound auto fluorescence at 590 nm (red) in HepG2 cells (AID 720674)
Method in brief: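 HepG2 cells, 2,000 per well in MEM with 10% FBS, attached overnight at 37 C, then got 23 nL compound or DMSO. After 1 hr at 37 C, 5% CO2, red fluorescence was read at 540/590 nm against Rose Bengal sodium as reference.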

[6] = qHTS assay to test for compound auto fluorescence at 535 nm (green) in HepG2 cells (AID 720675)
[7] = qHTS assay to test for compound auto fluorescence at 460 nm (blue) in HEK293 cells (AID 720678)
Method in brief: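 HEK293, 2,000 cells/well, 10% dialyzed FBS; attach 4-5 hr 37C; pin compound or DMSO; o/n 37C/5% CO2; fluorescence 405/460 nm; triamterene-equivalent units.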

[8] = qHTS assay to test for compound auto fluorescence at 590 nm (red) in HEK293 cells (AID 720679)
Method in brief: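 Intensity at 540nm excitation and 590nm emission is reported as Rose Bengal sodium-equivalent autofluorescence. Measurements followed overnight exposure (37C, 5% CO2) of HEK293 cells, 2,000 per well, to 23 nL compound.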

[9] = qHTS assay to test for compound auto fluorescence at 460 nm (blue) in HEK293 cell free culture (AID 720681)
Method in brief: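 Compounds were added to cell-free DMEM with 10% FBS and fluorescence read directly. The blue channel used 405 nm excitation and 460 nm emission, with triamterene as the reference fluorophore.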

[10] = qHTS assay to test for compound auto fluorescence at 590 nm (red) in HEK293 cell free culture (AID 720683)
Method in brief: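 Cell-free wells of DMEM with 10% FBS received compound, and intrinsic fluorescence was read at excitation/emission 540/590 nm. Values expressed as equivalence to Rose Bengal sodium.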

[11] = qHTS assay to test for compound auto fluorescence at 590 nm (red) in HepG2 cell free culture (AID 720684)
Method in brief: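 Rose Bengal sodium served as the reference for red signal. Test compounds were dispensed into serum-containing MEM (10% FBS) without cells, and plates were read at 540/590 nm.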

[12] = qHTS assay to test for compound auto fluorescence at 460 nm (blue) in HepG2 cell free culture (AID 720685)
Method in brief: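 Cell-free plates of MEM plus 10% FBS received 23 nL compound or DMSO vehicle; blue-channel (405/460 nm) intensity scored against triamterene as reference fluorophore.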

[13] = qHTS assay to test for compound auto fluorescence at 535 nm (green) in HepG2 cell free culture (AID 720686)
[14] = qHTS assay to test for compound auto fluorescence at 460 nm (blue) in HepG2 cells (AID 720687)
Method in brief: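 HepG2 cells in MEM with 10% FBS, attached overnight at 37 C, were exposed to compound or DMSO for 1 hr at 37 C, 5% CO2. Blue fluorescence was read at 405/460 nm, with triamterene as reference fluorophore.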

[15] = molecular target: Glucocorticoid receptor (Homo sapiens) (UniProt P04150); test: qHTS assay to identify small molecule agonists of the glucocorticoid receptor (GR) signaling pathway (AID 720691; active means well fitted activation curve with a large enough effect in the signal ratio in the repeat runs, not every such curve was filed as active; the % refers to the signal ratio); settings: GR-bla HeLa, beta-lactamase reporter ratio, 18 h; activation: at 62.4 µM (top of the series) unless noted
Method in brief: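 Cells: GR-bla HeLa, endogenous GR with stably integrated GRE-beta-lactamase reporter. Treatment 18 h, 37 C, compounds delivered in DMSO. Detection via LiveBLAzer B/G FRET substrate, 2 h RT, fluorescence intensity.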

[16] = qHTS assay for small molecule disruptors of the mitochondrial membrane potential - cell viability (AID 720634; calls by dose curve;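 further: human HepG2 liver cancer cells; nearly all actives have a fitted effect of over 20% in size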)
Method in brief: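 ATP-based luminescent viability readout (CellTiter-Glo, 30 min, room temperature) in HepG2 cells multiplexed with the m-MPI membrane potential dye; compound exposure lasted 1 hr at 37 C.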

[17] = qHTS assay to test for compound auto fluorescence at 535 nm (green) in HEK293 cells (AID 720680)
[18] = qHTS assay to test for compound auto fluorescence at 535 nm (green) in HEK293 cell free culture (AID 720682)
Method in brief: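 Green-label autofluorescence (485 nm excitation, 535 nm emission) measured on compound added to cell-free culture medium (DMEM, 10% FBS). Output is expressed relative to fluorescein.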

[19] = molecular target: Glucocorticoid receptor (Homo sapiens) (UniProt P04150); test: qHTS assay to identify small molecule antagonists of the glucocorticoid receptor (GR) signaling pathway (AID 720692; active means well fitted inhibition curve with a large enough effect in the signal ratio in the repeat runs, not every such curve was filed as active; the % refers to the signal ratio)
Method in brief: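 Quantitative HTS in antagonist format: HeLa cells expressing endogenous GR and a stably integrated GRE-bla reporter, stimulated with 5 nM dexamethasone (final) alongside test compounds for 18 h.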

Measured: Potency

Glucocorticoid receptor (Homo sapiens), sequence (P04150 whole entry, looked up): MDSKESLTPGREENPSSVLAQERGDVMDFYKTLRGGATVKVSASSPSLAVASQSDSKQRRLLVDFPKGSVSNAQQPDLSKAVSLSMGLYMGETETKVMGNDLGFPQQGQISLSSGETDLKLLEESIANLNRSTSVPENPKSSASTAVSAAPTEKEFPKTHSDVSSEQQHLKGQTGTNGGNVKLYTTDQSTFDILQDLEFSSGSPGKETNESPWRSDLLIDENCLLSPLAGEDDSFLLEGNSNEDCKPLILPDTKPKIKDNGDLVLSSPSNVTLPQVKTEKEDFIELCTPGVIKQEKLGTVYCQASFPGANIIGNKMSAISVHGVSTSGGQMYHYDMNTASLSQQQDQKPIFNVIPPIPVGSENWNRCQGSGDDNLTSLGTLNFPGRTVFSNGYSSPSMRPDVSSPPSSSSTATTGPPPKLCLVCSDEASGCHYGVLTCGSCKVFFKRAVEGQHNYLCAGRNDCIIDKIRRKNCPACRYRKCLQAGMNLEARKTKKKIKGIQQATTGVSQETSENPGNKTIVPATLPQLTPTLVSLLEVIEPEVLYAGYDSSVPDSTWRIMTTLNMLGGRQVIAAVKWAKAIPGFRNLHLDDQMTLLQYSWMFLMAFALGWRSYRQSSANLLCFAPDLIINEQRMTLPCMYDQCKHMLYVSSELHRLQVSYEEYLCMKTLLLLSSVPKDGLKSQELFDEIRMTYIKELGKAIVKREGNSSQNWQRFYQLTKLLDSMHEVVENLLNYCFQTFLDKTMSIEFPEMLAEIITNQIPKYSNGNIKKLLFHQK

Cc1nn(C)c(Oc2ccccc2)c1/C=N/OCc1ccc(C(=O)OC(C)(C)C)cc1
active: [4] 17.2 µM
not listed: [16] | [17] | [18] | [19]
inactive: all other assays above

CCC(CC)Nc1ccc(C)c(C)c1
not listed: [4] | [8] | [15] | [19]
inactive: all other assays above

CCCOC(C(=O)OC1CCN(C)CC1)(c1ccccc1)c1ccccc1
not listed: [4] | [14]
inactive: all other assays above

C[Si](C)(CCCN)O[Si](C)(C)CCCN
not listed: [4] | [5] | [15]
inactive: all other assays above

CC(C)(CO)[N+](=O)[O-]
not listed: [4] | [15]
inactive: all other assays above

Cc1cccc(C)c1NC(=O)CN(CC(=O)O)CC(=O)O
not listed: [4] | [14] | [17] | [18] | [19]
inactive: all other assays above

COc1ccc(C(=O)Nc2nc3ccccc3c(NCc3ccccc3)c2C#N)cc1
active: [4] 5.45 µM
not listed: [15] | [16] | [17] | [19]
inactive: all other assays above

CCCCc1ncc(/C=C(\Cc2cccs2)C(=O)O)n1Cc1ccc(C(=O)O)cc1
not listed: [4] | [15] | [16] | [19]
inactive: all other assays above
